The text below walks through data of PubChem BioAssay AID2762 (National Center for Advancing Translational Sciences (NCATS), 2010).

Molecules are shown by their SMILES. Results filed as inconclusive are left out. Unmarked numbers belong to inactive results. Activity calls are given as the source filed them. Calls follow the shape of the dose curve; as a rule, active = well fitted inhibition curve with a large enough effect; inconclusive = small, poorly fitted or top-dose-only effect, or effect the other way; inactive = no such curve, though single readings can be large or run the other way.

Chain of Nuclear receptor ROR-gamma (Mus musculus) (P51450 whole entry, looked up, the tested form may be a part): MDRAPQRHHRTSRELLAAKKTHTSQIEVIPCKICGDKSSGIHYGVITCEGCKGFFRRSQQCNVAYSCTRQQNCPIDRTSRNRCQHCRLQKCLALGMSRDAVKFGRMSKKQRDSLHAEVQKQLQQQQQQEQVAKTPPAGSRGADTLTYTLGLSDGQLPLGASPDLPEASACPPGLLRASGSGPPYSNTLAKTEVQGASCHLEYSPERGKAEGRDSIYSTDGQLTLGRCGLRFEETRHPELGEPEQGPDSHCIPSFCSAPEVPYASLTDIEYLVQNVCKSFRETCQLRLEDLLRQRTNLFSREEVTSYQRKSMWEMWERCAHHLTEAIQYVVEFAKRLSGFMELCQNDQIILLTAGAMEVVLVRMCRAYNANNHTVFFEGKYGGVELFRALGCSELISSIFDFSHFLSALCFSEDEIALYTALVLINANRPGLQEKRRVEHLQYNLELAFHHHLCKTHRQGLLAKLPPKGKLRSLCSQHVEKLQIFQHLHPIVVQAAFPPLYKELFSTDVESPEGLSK

The assay addresses Nuclear receptor ROR-gamma (Mus musculus) (UniProt P51450). Put plainly: Concentration response confirmation assay for inhibitors of ROR gamma transcriptional activity. The following applies: Drosophila S2 Gal4-RORgamma UAS-luciferase, 20 h; series mostly up to 46.1 µM; activity change, negative = inhibition: at the top concentration. From the text: NIH Molecular Libraries Probe Production Network [MLPCN] NIH Chemical Genomics Center [NCGC] MLPCN Grant: R03 DA026211-01 Assay Provider: Dan Littman, New York University Assay Overview: The retinoic acid-related orphan receptor (ROR) gamma is a transcription factor that has a central role in the differentiation of Th17 cells, a subset of T helper cells that secrete the inflammatory cytokines IL-17, IL-17F, and IL-22. Th17 cells have been implicated in graft versus host disease, autoimmune disease and asthma. ROR gamma is induced in naive T helper cells in the presence of TGF-beta combined with IL-6, IL-21, or IL-23, and thereafter directs the expression of the Th17 lineage cytokines. To study the mechanism of action of ROR gamma, an insect cell-based assay was screened. This Drosophila Schneider cell line was stably transfected with two vectors: a gene expressing a fusion of the Gal4 DNA binding domain and ROR gamma transactivation domain under the control of the metallothionine promoter and a Photinus luciferase reporter regulated by the Gal4 binding site enhancer, UAS. […] Small molecule inhibitors of ROR gamma activity are detected by a decrease in luciferase reporter activity.
Assay Protocol Summary: For screening, 600 cells in 4 uL/well were dispensed into white solid 1536-well plates (Grenier) using a solenoid-based dispenser. Following transfer of 23 nL compound or DMSO vehicle by a pin tool, the plates were incubated 1 hr at ambient temperature, and 1 uL/well copper sulfate (700 uM final concentration) was added. The plates were centrifuged 15 s at 1000 RPM and incubated 20 hr at ambient temperature. After addition of 1.5 uL Photinus luciferase detection reagent, the plates were incubated 10 min at ambient temperature and then read by an ViewLux (Perkin Elmer) to detect luminescence. Keywords: NIH Roadmap, MLPCN, MLI, MLSMR, qHTS, NCGC, qHTS, nuclear hormone receptor, retinoic acid-related orphan receptor, ROR gamma
Consider `O=C(Nc1ncc(Cc2ccccc2)s1)C1=NCCN1`, for which the Potency was 9.96 µM (active). `Cc1nc2ccccc2c(=O)n1-c1cc([N+](=O)[O-])cc([N+](=O)[O-])c1`: the “activity change, negative = inhibition” value was 39.9%. With `Cn1ncnc2c(=O)n(C)c(=O)nc1-2`, the Potency is 0.996 µM (active).
